# Structures can show the parent of a compound that is named as a salt.
# Tested on: HCC1937
# Test: relative cell viability, compound + RSL3, vs DMSO (fraction of DMSO control); higher = less growth inhibition
# Conditions: 72 h
# 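Further: breast cancer cell viability read out with the CCK-8 kit after co-treatment of each compound with the ferroptosis inducer RSL3.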
row,SMILES,relative cell viability
1,O=C(O)c1ccnc(N2CC(O)(c3ccc(OCc4c(-c5c(Cl)cccc5Cl)noc4C4CC4)cc3Cl)C2)c1 [Cilofexor] + COC(=O)c1ccc([C@H]2c3[nH]c4ccccc4c3C[C@H](C(=O)OC)N2C(=O)CCl)cc1 [RSL3],0.368
2,Cc1cc(N2C[C@@H](C)N[C@@H](C)C2)ncc1-c1ccc(-c2nc3c(ccn3C)c(=O)[nH]2)cc1 + COC(=O)c1ccc([C@H]2c3[nH]c4ccccc4c3C[C@H](C(=O)OC)N2C(=O)CCl)cc1 [RSL3],0.496
3,CCCCCCCCCCCCC/C=C/[C@@H](O)[C@@H](N)CO + COC(=O)c1ccc([C@H]2c3[nH]c4ccccc4c3C[C@H](C(=O)OC)N2C(=O)CCl)cc1 [RSL3],0.0823
4,Cc1ccc(Oc2nc3cc(-c4ccc(-c5ccccc5)cc4)c(Cl)cc3[nH]2)cc1C(=O)O + COC(=O)c1ccc([C@H]2c3[nH]c4ccccc4c3C[C@H](C(=O)OC)N2C(=O)CCl)cc1 [RSL3],0.538
5,CCCCCCCCCCCCCCOc1ccc(C(=O)OCC(=O)N(C)CC(=O)OCC)o1 [Olumacostat Glasaretil] + COC(=O)c1ccc([C@H]2c3[nH]c4ccccc4c3C[C@H](C(=O)OC)N2C(=O)CCl)cc1 [RSL3],0.281
6,C/C=C(\CC[C@@H](C)[C@H]1CC[C@H]2[C@@H]3CC=C4C[C@@H](O)CC[C@]4(C)[C@H]3CC[C@]12C)C(C)C [Fucosterol] + COC(=O)c1ccc([C@H]2c3[nH]c4ccccc4c3C[C@H](C(=O)OC)N2C(=O)CCl)cc1 [RSL3],0.476
7,O=C(O)c1cc2c(Cl)c(N3CCN(S(=O)(=O)c4c(Cl)cccc4Cl)CC3)ccc2o1 [Vonafexor] + COC(=O)c1ccc([C@H]2c3[nH]c4ccccc4c3C[C@H](C(=O)OC)N2C(=O)CCl)cc1 [RSL3],0.514
8,CN1CCN(c2ccc(/C=C(\C#N)c3ccccc3Br)cc2)CC1 [DG172 (dihydrochloride)] + COC(=O)c1ccc([C@H]2c3[nH]c4ccccc4c3C[C@H](C(=O)OC)N2C(=O)CCl)cc1 [RSL3],0.373
9,CC1(C)C[C@H]2C3=CC[C@@H]4[C@@]5(C)CC[C@H](O)[C@@](C)(CO)[C@@H]5CC[C@@]4(C)[C@]3(C)C[C@H](O)[C@@]2(CO)[C@@H](O)[C@@H]1O [Gymnemagenin] + COC(=O)c1ccc([C@H]2c3[nH]c4ccccc4c3C[C@H](C(=O)OC)N2C(=O)CCl)cc1 [RSL3],0.571
10,CC(C)(Oc1ccc(C(=O)c2ccc(Cl)cc2)cc1)C(=O)O [Fenofibric acid] + COC(=O)c1ccc([C@H]2c3[nH]c4ccccc4c3C[C@H](C(=O)OC)N2C(=O)CCl)cc1 [RSL3],0.536
11,C[C@@H]1O[C@@H](O[C@H]2[C@H](Oc3cc(O)c4c(c3)O[C@H](c3ccc(O)cc3)CC4=O)O[C@H](CO)[C@@H](O)[C@@H]2O)[C@H](O)[C@H](O)[C@H]1O [Naringin] + COC(=O)c1ccc([C@H]2c3[nH]c4ccccc4c3C[C@H](C(=O)OC)N2C(=O)CCl)cc1 [RSL3],0.949
12,COc1cccc(-n2c(=O)[nH]c3cc(Cl)n(-c4ccc(-c5cccc(OC)c5O)cc4)c3c2=O)c1 + COC(=O)c1ccc([C@H]2c3[nH]c4ccccc4c3C[C@H](C(=O)OC)N2C(=O)CCl)cc1 [RSL3],0.395
13,CCC(CC)CC1(C(=O)Nc2ccccc2SC(=O)C(C)C)CCCCC1 [Dalcetrapib] + COC(=O)c1ccc([C@H]2c3[nH]c4ccccc4c3C[C@H](C(=O)OC)N2C(=O)CCl)cc1 [RSL3],0.654
14,CC(c1cc2ccccc2s1)N(O)C(N)=O (configuration not stated) [Zileuton] + COC(=O)c1ccc([C@H]2c3[nH]c4ccccc4c3C[C@H](C(=O)OC)N2C(=O)CCl)cc1 [RSL3],0.895
15,CC(C)OC(=O)C(C)(C)Oc1ccc(C(=O)c2ccc(Cl)cc2)cc1 [Fenofibrate] + COC(=O)c1ccc([C@H]2c3[nH]c4ccccc4c3C[C@H](C(=O)OC)N2C(=O)CCl)cc1 [RSL3],0.681
16,CC(O)(CC(=O)O)CC(=O)O [Meglutol] + COC(=O)c1ccc([C@H]2c3[nH]c4ccccc4c3C[C@H](C(=O)OC)N2C(=O)CCl)cc1 [RSL3],0.443
17,O=C(Nc1ccccc1)c1cc([N+](=O)[O-])ccc1Cl + COC(=O)c1ccc([C@H]2c3[nH]c4ccccc4c3C[C@H](C(=O)OC)N2C(=O)CCl)cc1 [RSL3],0.805
